{"source": "the supplement of paper PMC8728848", "binders": {"B1": {"name": "RetS (Pseudomonas aeruginosa), Q9HUV7 (protein)", "chain": "MVRLRIAIGLLVSFLLLLLGPMSPAVADDAGVSSVPLQTTATTPSANQNWRLLRDESAQLRIADVLQRKEQFRPLAKRSFIFPASPQAVWLQVQLPAQKVPSWLWIFAPRVQYLDYYLVQDGQLVRDQHTGESRPFQERPLPSRSYLFSLPVDGKPMTLYVRMTSNHPLMAWFDQIDEAGLVGLEKPAYAFGMLLGGMLLLLMYNLIRFAYSRSASSLWLAAVHAALAVCAAANLGLVAFWLPGLKFNQSLTADLGALGAAVSLLWFACSFFRGTAESRLNRLLQGEALLILAVGAIIAFTQQLWFSWLIYLLVILSSLSVPLIAAWHWYRGYQPARLIVAGMIVFNAGFMVFLPVLFGTKQLDPGWLVLGVFSFATLAGLVLSVSLTERQRLIQQLNLQQRTSEAAHTAELQTKAEFLAKISHEIRTPMNGVLGMTELLLGTPLSAKQRDYVQTIHSAGNELLTLINEILDISKLESGQIELDEVQFDLNALIEDCLDIFRVKAEQQRIELISFTQPQVPRVIGGDPTRLRQVVLSLLDNAFKQTEEGEILLVVALDDQGETPRLRIAVQDSGHPFDAKEREALLTAELHSGDFLSASKLGSHLGLIIARQLVRLMGGEFGIQSGSSQGTTLSLTLPLDPQQLENPTADLDGPLQGARLLVVDDNETCRKVLVQQCSGWGLNVSAVSSGKEALAQLRTKAHLREYFDVVLLDQDMPGMTGMQLAAKIKEDPNLNHDILLIMLTGISNAPSKIIARNAGIKRILAKPVAGYTLKATLADELAQRGVSGVTNYLQPAKEAQAPSLPSDFRILVAEDNSISTKVIRGMLNKLNLQPDTASNGQEALSAMKATQYDLVLMDCEMPVLDGFSATEQLRAWEAHEQRPHTPVVALTAHILSEHKERARLVGMDGHMAKPVELSQLRELIAYWVGERDRRRQGDALPS"}}, "test_in_all_cases": "glycan array binding signal (z-score within array); higher = stronger binding", "settings_in_all_cases": "glycan notation: IUPAC condensed, linker removed", "key": {"[1]": {"biological_target": "Neu5Ac(a2-3)Gal(b1-3)GlcNAc(b1-3)GalNAc", "how_it_was_run": "(§1)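 Glycan array data came from 3228 arrays in the Consortium for Functional Glycomics database, and only arrays with an available protein sequence were kept. Glycan names were put into IUPAC-condensed notation, and columns mapping to the same glycan were averaged. The binding signal is a within-array Z-score, averaged across arrays of one protein sequence run at different concentrations or buffers and across linkers. A negative Z-score can be read as non-binding.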"}, "[2]": {"biological_target": "Neu5Ac(a2-3)Gal(b1-4)GlcNAc(b1-3)Gal(b1-4)GlcNAc(b1-3)Gal(b1-4)GlcNAc", "how_it_was_run": "as §1"}, "[3]": {"biological_target": "Neu5Ac(a2-3)Gal(b1-4)GlcNAc(b1-6)[Gal(b1-3)]GalNAc", "how_it_was_run": "as §1"}, "[4]": {"biological_target": "Neu5Ac(a2-3)Gal(b1-4)[Fuc(a1-3)]GlcNAc(b1-3)Gal", "how_it_was_run": "as §1"}, "[5]": {"biological_target": "Neu5Ac(a2-3)Gal(b1-4)[Fuc(a1-3)]GlcNAc(b1-3)Gal(b1-4)GlcNAc", "how_it_was_run": "as §1"}, "[6]": {"biological_target": "Neu5Ac(a2-3)Gal(b1-4)[Fuc(a1-3)]GlcNAc(b1-3)GalNAc", "how_it_was_run": "as §1"}, "[7]": {"biological_target": "Neu5Ac(a2-3)Gal6S(b1-4)[Fuc(a1-3)]GlcNAc", "how_it_was_run": "as §1"}, "[8]": {"biological_target": "Neu5Ac(a2-6)Gal(b1-4)GlcNAc6S", "how_it_was_run": "as §1"}, "[9]": {"biological_target": "Neu5Ac(a2-8)Neu5Ac(a2-3)[GalNAc(b1-4)]Gal(b1-4)Glc", "how_it_was_run": "as §1"}, "[10]": {"biological_target": "Neu5Ac(a2-8)Neu5Ac(a2-8)Neu5Ac(a2-3)[GalNAc(b1-4)]Gal(b1-4)Glc", "how_it_was_run": "as §1"}}, "note": "The sample as a whole holds a higher share of the strongest signals than the screen did.", "data": [{"binder": "B1", "values": [{"measurement": "glycan array binding signal (z-score)", "setting": "[1]", "result": -0.17}, {"measurement": "glycan array binding signal (z-score)", "setting": "[2]", "result": 0.517}, {"measurement": "glycan array binding signal (z-score)", "setting": "[3]", "result": -0.343}, {"measurement": "glycan array binding signal (z-score)", "setting": "[4]", "result": -0.075}, {"measurement": "glycan array binding signal (z-score)", "setting": "[5]", "result": 1.76}, {"measurement": "glycan array binding signal (z-score)", "setting": "[6]", "result": 3.56}, {"measurement": "glycan array binding signal (z-score)", "setting": "[7]", "result": -0.246}, {"measurement": "glycan array binding signal (z-score)", "setting": "[8]", "result": 0.369}, {"measurement": "glycan array binding signal (z-score)", "setting": "[9]", "result": 0.67}, {"measurement": "glycan array binding signal (z-score)", "setting": "[10]", "result": 0.181}]}]}
